Laboratory results taken from ChEMBL document CHEMBL4513135, “CO-ADD screening of IQOG CSIS (Spain) compounds”.
Potency and affinity values are given separately.

What follows are compounds tested on Klebsiella pneumoniae. Conditions: Concentration 32 ug.mL-1; ASSAY_TEST Inhibition of Bacterial Growth; detection method Absorption (OD600); MEDIA CAMHB; plate type 384well; NBS; CORNING #3640; time 18 hr.

SMILES | Inhibition [%]
O=C(Cc1c[nH]c2ccccc12)NN=Cc1ccccc1 | -6
CS(=O)(=O)O[C@H]1CC[C@H](OS(C)(=O)=O)CC1 | 13.68
Cc1ccc(S(=O)(=O)N[C@H]2CC[C@H](O)CC2)cc1 | 11.86
O=C(O)/C(=C\c1ccccc1)NC(=O)c1ccccc1 | 17.85
C#CCNc1ncccn1 | 20.12
CCOC(=O)C1=C(C)OC(N)=C(C#N)C1c1cccs1 (stereo not drawn) | 7.75
CCOC(=O)C1=C(C)Nc2nc3c(c(N)c2C1c1ccc([N+](=O)[O-])cc1)CCCC3.Cl (stereo not drawn) | 18.29
COc1nc2ccccc2cc1C=O | -3.66
COc1ccc(C=C2N=C(c3ccccc3)SC2=O)cc1 | 19.45
Cc1n[nH]c2c1C(c1ccc([N+](=O)[O-])cc1)C(C#N)=C(N)O2 (stereo not drawn) | -7.74
Nc1c2c(nc3c1C(c1ccccc1)c1ccc4ccccc4c1O3)CCCC2 (stereo not drawn) | 7.96
N#Cc1c(Cl)nc(Sc2ccccc2)c(C#N)c1-c1ccccc1 | -3.62
CCOC(=O)C1=C(C)OC(N)=C(C#N)C1c1cccnc1 (stereo not drawn) | 0.99
COc1ccc2c(c1)cc(CN(C)Cc1cn(Cc3ccccc3)nn1)n2C | 5.47
Cn1c(C(=O)O)cc2cc(OCCCC3CCN(Cc4ccccc4)CC3)ccc21 | 12.92
O=Cc1c[nH]c2ccccc12 [3-FORMYLINDOLE] | 22.42
CCOC(=O)c1c(C)nc(N)c(C#N)c1-c1cccs1 | -1.63
Br.C#CCNCC | 7.82
